Bioassay records deposited in PubChem by National Center for Advancing Translational Sciences (NCATS).
Mm-Cpn inhibitor: blocks the Methanococcus maripaludis chaperonin Mm-Cpn | purified Mm-Cpn ATPase, ADP Transcreener TR-FRET | Potency, µM (titrated, usually from 76.9 µM), without a hit: top-dose activity, negative = inhibition, usual class: inhibitors | 0.031% of 330,000 active; further: potency means the concentration at half of the fitted maximal effect; on the % scale 0 is the no-effect control and ±100 the full control effect; nearly all actives have a fitted effect of over 80% in size
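Measured: ADP formation by purified Mm-CPN. Conditions: 25 nM protein, 10 uM ATP, Tris pH 7.4 with Mg2+, K+ and DTT, 37°C for 30 min. Detection: Transcreener HTRF after 30 min at room temperature.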
TCR activator: activates T cell receptor signaling; primary human leukocytes, anti-CD3, IL-2 HTRF, 48 h; Potency, µM (highest dose often 9.22 µM), inactives show at the highest dose activation of IL-2 secretion, hits mostly activators; 330,000 tested, under 10 active; further: % of control where 0% means no effect
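Primary human leukocytes were stimulated with a-CD3 beads plus compounds for 48 hr without co-stimulation; secreted IL-2 was quantified by HTRF using a-IL-2-K (europium cryptate) and a-IL-2-d2, excited at 320nm with acceptor emission read at 665nm.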
CCT chaperon mod: cytosolic chaperonin activity modulation; 0.3% of 360,000 active; activity change, % (no concentration beside the values), hits read low; purified chaperonin ATPase assay, HTRF ADP detection, 30 min; in the data active means activity change below about -30%; further: on the % scale 0 is the no-effect control and ±100 the full control effect
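Enzyme 40 or 20 nM (batch-dependent) in Tris pH 7.4/KCl/MgCl2/DTT; cpd 76 uM single point; ATP 10 uM; 30 min 37 °C; Transcreener ADP HTRF detection, 30 min RT; ratio 665/615.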
TSHR antag: blocks TSH signaling through the human TSH receptor; P16473; TSHR-expressing cells, TSH-stimulated cAMP HTRF, 2 h; stronger effect = lower value; activity change, negative = inhibition, % at 11.5 µM; 0.2% of 330,000 active; AID 504810;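 active means activity change below a set negative limit, meaning inhibition stronger than a set level, cut at about -70% in these data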; further: on the % scale 0 is the no-effect control and ±100 the full control effect
Target sequence (P16473 whole entry, looked up): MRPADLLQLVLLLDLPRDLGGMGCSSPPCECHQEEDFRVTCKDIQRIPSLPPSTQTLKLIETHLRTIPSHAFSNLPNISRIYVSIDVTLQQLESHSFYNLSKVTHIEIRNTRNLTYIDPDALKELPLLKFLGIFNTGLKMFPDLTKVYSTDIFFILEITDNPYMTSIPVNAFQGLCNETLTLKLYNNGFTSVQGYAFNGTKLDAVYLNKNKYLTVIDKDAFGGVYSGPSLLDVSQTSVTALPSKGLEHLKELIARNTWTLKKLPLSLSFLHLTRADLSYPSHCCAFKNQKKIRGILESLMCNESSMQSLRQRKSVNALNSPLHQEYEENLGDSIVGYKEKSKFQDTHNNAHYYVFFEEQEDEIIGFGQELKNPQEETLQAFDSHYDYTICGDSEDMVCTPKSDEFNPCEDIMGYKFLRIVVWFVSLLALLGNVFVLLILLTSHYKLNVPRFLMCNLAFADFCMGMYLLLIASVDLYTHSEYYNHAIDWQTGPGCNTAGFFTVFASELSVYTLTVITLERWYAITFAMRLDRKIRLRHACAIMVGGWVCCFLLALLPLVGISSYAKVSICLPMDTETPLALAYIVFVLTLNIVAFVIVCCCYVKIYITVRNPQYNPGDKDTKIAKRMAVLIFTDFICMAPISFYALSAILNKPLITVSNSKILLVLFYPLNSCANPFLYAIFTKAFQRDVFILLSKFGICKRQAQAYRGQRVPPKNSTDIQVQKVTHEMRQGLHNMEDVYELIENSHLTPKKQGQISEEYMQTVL
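Cell-based HTRF cAMP assay; TSHR cells + compound, TSH EC80 (4nM final), 2 h, 37 deg C. Lysis with anti-cAMP cryptate and cAMP-d2, 30 min RT, read 665/620 nm.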
B2AR arrestin: agonists driving beta-arrestin recruitment to human beta2-adrenergic receptor; Potency, µM (top dose mostly 46.1 µM), without a hit: at the highest dose activation, usual class: activators; 0.02% of 330,000 active; beta-arrestin recruitment to beta2AR, cell-based reporter; AID 492947;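 further: potency means the concentration at half of the fitted maximal effect; 0% = DMSO controls and full agonism = EC100 isoproterenol or metaproterenol; nearly all actives have a fitted effect of over 65% in size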
* marks the source's active call; other numbers are inactive results; / = no result given; [ ] = remark or other dose. Sampled rows, rich in hits. Any-hit rate of the full collection: about 0.5%. Unless noted, the call rests on the fitted dose curve; in most records, active means well fitted curve in the direction sought with a large enough effect; inconclusive means small, poorly fitted or top-dose-only effect, or another doubt; inactive means no such curve, though single readings can be large; an effect the other way counts as inactive or inconclusive.

SMILES	Mm-Cpn inhibitor	TCR activator	CCT chaperon mod	TSHR antag	B2AR arrestin
O=C1C(C=NCc2ccncc2)=C(O)c2ccccc21	-1%	-3%	-3	0	0%
O=C(CCC1CCCN(C(=O)c2ccoc2)C1)NCc1ccc(F)c(F)c1 (configuration not stated)	-1%	3%	0	-1	0%
COC(=O)c1c(-c2ccccc2OC)sc2ccccc12	35µM*	0%	2	-21	0%
CCCOc1c(Br)cc(C(=O)OCC(=O)NC(=O)c2cccn2C)cc1OC	2%	4%	-46*	-13	0%
COc1ccc(/C=N/NS(C)(=O)=O)c(OC)c1	2%	-4%[46.1 µM]	1	7	-2%
CC1=NN(C(N)=S)C(=O)C1N=Nc1ccc([N+](=O)[O-])cc1 (configuration not stated)	3%	-1%	-1	-8	7.1µM*
Cn1cccc1C(=S)N=P(C1CCCCC1)(N1CCOCC1)N1CCOCC1	1%	-19%	-52*	-3	0%
COc1ccc(/C=C/C(=O)Nc2ccccc2C(=O)N2CCCC2)cc1	1%	2%	0	0	0%
N#CCNC(=O)C1c2ccccc2Oc2ccccc21	-4%	/	0	-7	0%
O=C(CCc1ccccc1)Nc1ccc(Cl)cn1	1%	5%	-53*	28	-2%
O=C(COC(=O)Cc1ccccc1F)Nc1ccc(Cl)cn1	2%	1%	-33*	2	0%
COC(=O)CN1C(=O)[C@H]2[C@@H](C3CC3)N3C(=O)CN(Cc4ccccn4)C(=O)[C@@]3(Cc3ccccc3)[C@H]2C1=O	2%	1%	-40*	-1	-1%
CC1=CC(C)C2COC(c3ccc[n+](C)c3)C1C2C (configuration not stated)	-4%	5%	-2	9	-1%
Cc1ccc([C@H]2C[C@@H](n3cc(C4CC4)nn3)[C@H](O)CN2CC2CCCCC2)cc1	/	/	-74*	/	/
CC(=O)N(C1=C(Cl)C(=O)c2ccccc2C1=O)C1CCCCC1	-2%	3%	4	-82*	0%
CCOC(=O)c1cc2sccc2n1CC(=O)OC(C)C	-1%	0%	-1	20	0%
O=C(CN1CCN(C(=O)c2ccccc2)CC1)Nc1cc(S(=O)(=O)N2CCCC2)ccc1Cl	1%	4%	0	-21	0%
COc1ccccc1CC(=O)N1CCN(c2cccc(C(F)(F)F)c2)CC1	0%	10%	-34*	-3	1%
CC(=Nc1ccccc1)C1=C(O)C(Cc2ccc(O)cc2)NC1=O (configuration not stated)	/	0%	-68*	/	/
O=S(=O)(NCc1cccnc1)c1ccc(Cl)c(Cl)c1Cl	0%	9%	-48*	0	0%
O=C(O)C1CCCN(S(=O)(=O)c2cccs2)C1 (configuration not stated)	-1%	-3%[46.1 µM]	-1	-7	0%
COc1ccc2[nH]c(C(=O)NCc3ccccc3)cc2c1	-2%	3%	1	3	2%
Cc1nnc(SCc2nnc(-c3ccccc3)o2)n(N)c1=O	1%	-4%	-2	-2	0%
CC(C)c1nc2oc3ccccc3c(=O)c2c(=O)n1-c1ccccc1	2%	-3%	1	-21	-1%
Cc1ccc(N(C(=O)Cn2nnc(-c3ccccc3F)n2)C(C(=O)NC2CCCC2)c2ccncc2)cc1 (configuration not stated)	-1%	5%	-3	-8	0%
SMILES	Mm-Cpn inhibitor	TCR activator	CCT chaperon mod	TSHR antag	B2AR arrestin
COc1ccc(S(=O)(=O)CCC(=O)N2CCN(c3ccc(F)cc3)CC2)cc1	1%	5%	-6	5	0%
O=C(Nc1ccccc1)c1cccnc1NCCc1ccccc1	1%	-1%	-91*	14	-1%
CC(=O)N1CCN(S(=O)(=O)c2cccc(C(=O)Nc3ccc(OC(F)F)cc3)c2)CC1	0%	-8%	-39*	-12	0%
C/C(=N\N=C1\NC(=O)C(CC(=O)Nc2ccc(C)c(Cl)c2)S1)C(C)(C)C (configuration not stated)	3%	-3%	-44*	-4	0%
COC(CNC(=O)c1cn(C)c2ccc(S(=O)(=O)N3CCOCC3)cc2c1=O)OC	1%	1%	-1	-118*	-1%
COC(=O)C(O)(NC(=O)NC(C)=O)C(F)(F)F (configuration not stated)	-2%	4%	-56*	14	0%
Cc1ccccc1C(=O)NC1CC2CCCC(C1)N2Cc1ccccc1 (configuration not stated)	-1%	9%	-2	-1	0%
